Source: PubChem BioAssay AID1053125 (Broad Institute, 2014)
Results with a measured potency or affinity are listed apart. Unmarked numbers belong to inactive results.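 The calls were made as follows: active = viability loss whose fitted half-maximal concentration is at most twice the top valid tested dose; inconclusive = flat curve with 30 to 70% loss, or poor fit; inactive = the rest.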

experiment: viability loss in HepG2 liver cells – cell-based, ATP luminescence, cherry-pick, set 6, cytotoxicity control, dose response (AID 1053125); details: ATP luminescence (CellTiter-Glo), 72 h; series mostly up to 26 µM; activity change, negative = cytotoxicity: at the top concentration;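 also: negative values mean loss of viability signal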

SMILES	activity change, negative = cytotoxicity [%]
Cc1cc(CNC(=O)c2ccc3c(c2)OCO3)c2ccccc2n1	-4.91
CC(C)OCCCn1c(=N)c(C(N)=S)cc2c(=O)n3ccccc3nc21	-3.52
Cc1ccc(S(=O)(=O)Nc2ccc(Nc3ccccc3)cc2)cc1	-9.07
O=[N+]([O-])c1cccc(Nc2c3ccccc3nc3ccccc23)c1	-17.4
CCOC(=O)c1c(C)n(C)c2ccc(OCC(O)CN3CCC(C)CC3)cc12 (stereo not given)	-5.75
Clc1ccccc1C1=CC(c2ccco2)n2ncnc2N1 (stereo not given)	-9.12
Cc1c(C(=O)NCc2cccc([N+](=O)[O-])c2)sc(=O)n1Cc1cccc(F)c1	-4.27
Cn1c2ccccc2c(=O)c2ccc(F)cc21	-4.04
O=C(O)c1ccc(-c2ccc(/C=C3\NC(=O)N(Cc4ccc(Cl)cc4)C3=O)o2)cc1	9.07
CCc1nc(SCC(=O)c2ccccc2)c2ccccc2n1	-8.96
O=c1c2ccccc2n(CC(O)CN2CCCCC2)c2ccccc12 (stereo not given)	0.985
CC(C)(C)[C@H]1CCC(=O)N([C@H](CSc2ccccc2)Cc2ccccc2)CC1	-0.826
O=C(NCc1nnnn1-c1ccc(Cl)cc1)C1CC(=O)N(c2ccc(F)cc2)C1 (stereo not given)	-2.53
CCCOc1c(Br)cc(C2C3=C(CCCC3=O)N(C)C3=C2C(=O)CCC3)cc1OC	-0.917
CC1CC(C)CN(CCCNC(=O)CCC(=O)N2CC(C)Oc3ccccc32)C1 (stereo not given)	-6.78
O=C(Nc1ccc(-c2ccco2)cc1)C1CCCN(Cc2ccco2)C1 (stereo not given)	-14.2
COc1cc(C(c2c(C(=O)O)[nH]c3ccccc23)c2c(C(=O)O)[nH]c3ccccc23)ccc1OCc1ccccc1	-14.1
Cc1cccn2c(=O)c3cc(C(=O)NCCc4ccccc4)c(=N)n(CCCn4ccnc4)c3nc12	-14.1

SMILES	activity change, negative = cytotoxicity [%]
CCOc1ccc(NC(=O)CN(C)C(=O)CCCNC(=O)c2ccc(Cl)cc2)cc1OCC	-7.49
Cn1nc(-c2ccc(Cl)cc2)c2cc(C(=O)N3CCN(c4ccccc4)CC3)sc21	-12.4
Cn1cccc1/C=N/NC(=O)c1sc2cc(Cl)ccc2c1Cl	-8.71
Cc1cc(-c2ccccc2)c2ccc(NC(=O)C(C)(C)C)nc2n1	-0.045
CCn1c(=N)c(S(=O)(=O)c2ccccc2)cc2c(=O)n3ccccc3nc21	-12.9
Cc1ccc2nc3c(cc(S(=O)(=O)c4ccccc4)c(=N)n3Cc3ccco3)c(=O)n2c1	-15.1
Cc1ccc2c(c1)-c1c(cnn1CC(=O)Nc1ccccc1N1CCN(C)CC1)CO2	-11.7
CN1CCN(c2nc3ccccn3c(=O)c2/C=C(\C#N)S(=O)(=O)c2ccccc2)CC1	1.83
CC(C)(C)c1csc(N/N=C/c2ccc(O)cc2)n1	41.1
CCOC1=NN(c2ncc(C(F)(F)F)cc2Cl)C(=O)C1	-7.01
CN1CCc2c(sc(NC(=O)C3CCCCC3)c2C(N)=O)C1	-14.3
CCOCCCNc1nc2nc3ccc(C)cn3c(=O)c2cc1C(=O)NCC1CCCO1 (stereo not given)	-3.61
CC(C)CCN1C(=O)c2cccc3c(N)ccc(c23)C1=O	27.9
Cc1cccn2c(=O)c(/C=C(\C#N)C(N)=O)c(Oc3ccccc3)nc12	-7.13
Cc1nc2ccc(S(=O)(=O)Nc3ccc(-c4nc5cccnc5s4)cc3)cc2s1	6.75
Cc1ccc(-n2nnnc2CNC(=O)C(=O)c2c[nH]c3ccccc23)cc1C	-9.06
CCC(C)n1c(=N)c(C#N)cc2c(=O)n3cc(C)ccc3nc21 (stereo not given)	5.59
